This is a sample that favours compounds with a hit; in the whole collection about 3.6% have one here.
AmpC detergent: qHTS Inhibitors of AmpC Beta-Lactamase (assay with detergent) | P00811 | AmpC hydrolysis of nitrocefin, absorbance 480 nm, 0.01% Triton | Potency, µM (doses to about 114 µM), hits mostly inhibitors | 370,000 compounds, 0.041% hits; further: nearly all actives have a fitted effect of over 25% in size
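20 mM phosphate pH 7.0 + 0.01% (detergent screen) or 0.0001% Triton X-100; 5.3 nM AmpC reagent; cpd preinc 15 min RT; nitrocefin (800 uM stock) to start; A480 q20 s × 4 min; Activity was normalised to no-enzyme and no-compound control wells.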
Giardia FBPA inh: qHTS Assay for Inhibitors of Fructose-1,6-bisphosphate Aldolase from Giardia Lamblia; AID 2451, 2010; 290,000 compounds, 0.71% hits; Potency, µM (highest dose often 59.6 µM), most hits filed as inhibitors; purified Giardia FBPA; further: nearly all actives have a fitted effect of over 55% in size
Target sequence (A8B2U2 whole entry, looked up): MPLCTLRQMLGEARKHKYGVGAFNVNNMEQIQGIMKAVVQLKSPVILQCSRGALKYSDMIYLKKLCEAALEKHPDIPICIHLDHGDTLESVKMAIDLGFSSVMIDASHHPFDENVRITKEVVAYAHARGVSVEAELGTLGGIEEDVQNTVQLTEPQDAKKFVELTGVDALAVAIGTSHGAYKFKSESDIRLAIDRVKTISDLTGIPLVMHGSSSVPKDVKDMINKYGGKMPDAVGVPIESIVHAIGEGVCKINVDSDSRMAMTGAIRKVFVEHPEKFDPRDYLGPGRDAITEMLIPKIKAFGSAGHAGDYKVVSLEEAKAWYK
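Giardia FBPA (40 nM reagent) was preincubated 10 min at RT with compound (up to 57.5 uM final), then substrate plus GAPDH/TPI/NAD/arsenate coupling system with diaphorase/resazurin was added; resorufin fluorescence (525/598 nm) was read after 20 min.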
Sm TGR block: qHTS Assay for the Inhibitors of Schistosoma Mansoni Peroxiredoxins | Schistosoma mansoni thioredoxin glutathione reductase (TGR), Q962Y6 | purified TGR, DTNB reduction, TNB absorbance 405 nm | 360,000 compounds, 3% hits | AID 485364, 2010 | Potency, µM (doses to about 114 µM), usual class: inhibitors; further: nearly all actives have a fitted effect of over 60% in size
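First, TGR (20 nM dispensed) and NADPH were mixed with compound. Second, a 15 min room-temperature incubation followed. Third, further NADPH and then DTNB were added to start the reaction. Finally, TNB absorbance was monitored kinetically.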
AmpC no deterg: qHTS Inhibitors of AmpC Beta-Lactamase (assay without detergent); P00811; AmpC nitrocefin hydrolysis, absorbance 480 nm, 0.0001% Triton; Potency, µM (series often up to 57.1 µM), usual class: inhibitors; 330,000 compounds, 0.52% hits; further: nearly all actives have a fitted effect of over 20% in size
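AmpC (5.3 nM in the dispensed reagent) in 20 mM phosphate pH 7.0 with 0.01% (detergent screen) or 0.0001% Triton X-100 was preincubated with compounds for 15 min at room temperature. Nitrocefin was then added from an 800 uM solution, and hydrolysis was followed at 480 nm.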
Of the large screens only hits and unclear results are named; the others gave an inactive call. The call rests on the fitted dose curve; in most records, active means well fitted curve in the direction sought with a large enough effect; inconclusive means small, poorly fitted or top-dose-only effect, or another doubt; inactive means no such curve, though single readings can be large; an effect the other way counts as inactive or inconclusive.

Cc1cccc(OCc2nc(C#N)c(NCCN(C)C)o2)c1	AmpC no deterg 2.2µM
COCCC1CCCCN1C(=O)c1cc(COc2cccc(C(C)=O)c2)on1 (stereo unspecified)	none (no result: Giardia FBPA inh)
O=C(O)CCNc1ccc(NCCC(=O)O)c2c1C(=O)c1ccccc1C2=O	none
Cc1cc(C(=O)CSc2nnnn2-c2ccc(O)cc2)c(C)n1Cc1ccc2c(c1)OCO2	AmpC no deterg 2.24µM
COc1ccc(N(C(=O)c2ccncc2)S(=O)(=O)c2cccc([N+](=O)[O-])c2)cc1	Sm TGR block 32µM (no result: Giardia FBPA inh)
COC(=O)c1ccc(OC(=O)c2ccncc2)cc1O	Sm TGR block 45µM
S=C1NC2=C(CCCC2=C2SCCS2)C(c2ccccc2)N1 (stereo unspecified)	none
CC1CCc2nn(CC(=O)N3CCCCCC3)cc2C1 (stereo unspecified)	AmpC no deterg 0.56µM
O=C(O)c1ccccc1C(=O)Nc1nccs1	none
Cc1ccc2c(C(=O)CN3CCCC(C)C3)c(C)[nH]c2c1 (stereo unspecified)	AmpC detergent inconclusive, Sm TGR block 35.5µM
Oc1c(C(c2ccccn2)N2CCCCC2)cc(Cl)c2cccnc12 (stereo unspecified)	AmpC detergent inconclusive, Sm TGR block 3.5µM
CC[C@@H]1[C@H]2CCCC(=O)N3CC[C@@H](C[C@@H]1OC(=O)NCc1ccccc1)[C@@H]23	AmpC detergent inconclusive, Sm TGR block 35µM
O=C1C(Cl)=C(N2CCCC2)C(=O)N1c1ccc(F)cc1	AmpC detergent inconclusive, Sm TGR block 50µM
Cc1cc(C)cc(N2C(=O)/C(=C\c3ccc(N4CCN(C)CC4)o3)C(=O)NC2=S)c1	none
Cc1cccc(NC(=O)CNC(=O)Cn2ncc(Cl)c(Cl)c2=O)c1C	none (no result: AmpC detergent, Giardia FBPA inh, Sm TGR block)
COc1ccc(Cl)cc1NC(=S)NN1CCOCC1	Sm TGR block 35µM
CCc1cc2c(=O)n(Cc3ccco3)c(SCC(=O)NCC3CCCO3)nc2s1 (stereo unspecified)	none
CCOC(=O)CC(=O)NC1(Cc2ccc(O)cc2)CCCCC1	none
CN1CCC(=C2c3ccccc3CCc3sccc32)CC1	none
O=C(CC1C(=O)NCCN1Cc1ccccc1C(F)(F)F)NC1CCC1 (stereo unspecified)	Sm TGR block 40µM (no result: Giardia FBPA inh)
CCN(CC)C(=O)C(C)N(C#N)c1nc(Cl)nc(N(C)C)n1 (stereo unspecified)	none
C=CCN1CCc2cccc3c2[C@H]1Cc1ccc(O)c(O)c1-3	Giardia FBPA inh inconclusive, Sm TGR block 1.6µM
O=C(Nc1ccc(S(=O)(=O)Nc2nccs2)cc1)c1ccc(F)c(S(=O)(=O)N2CCOCC2)c1	AmpC detergent inconclusive, AmpC no deterg 7.9µM
COc1cccc(CN(C)C(=O)c2cc(-c3ccc(F)cc3)nc3ccccc23)c1	Sm TGR block 2.2µM (no result: Giardia FBPA inh)
CC(=O)c1cc(NC(=O)c2ccccc2)c(=O)oc1C	Sm TGR block 35µM
Cc1cc(C(C)(C)C)c(OC(=O)[C@@H]2OC(c3ccccc3)=C[C@H]2c2ccccc2)c(C(C)(C)C)c1	none (no result: Giardia FBPA inh)
CC(=O)c1c(C)[nH]c(C(=O)OCc2ccccc2)c1C	none
CCOc1ccc(N(CC(=O)N/N=C/c2cccnc2)S(C)(=O)=O)cc1	none
CCCCn1c(SCC(=O)c2ccc(O)c(O)c2)nc2ccsc2c1=O	Giardia FBPA inh inconclusive
O=C(Cn1ncc(Cl)c(Cl)c1=O)c1ccc(Cl)cc1	Sm TGR block inconclusive
CC(NC(=O)COc1ccccc1Cl)c1ccccc1 (stereo unspecified)	none
CC(=O)c1cc(NC(=O)c2ccc(C)cc2)c(=O)oc1/C=C/N(C)C	none
CC(=O)c1ccc(OCc2cc(C(=O)N3CCC[C@H]3CO)no2)cc1	Sm TGR block 50µM (no result: Giardia FBPA inh)
Cc1ccc(SC(=O)c2c([N+](=O)[O-])c(C)nn2C)cc1	Sm TGR block 5.6µM
COc1cc2ccccc2cc1C(=O)N1CCN(c2ccccc2O)CC1	none (no result: Giardia FBPA inh)
COc1cccc(OCc2cc(C(=O)N3CCN(c4ccccc4OC)CC3)no2)c1	AmpC detergent inconclusive, Sm TGR block inconclusive
CCOC(=O)NC(C(Cl)(Cl)Cl)S(=O)(=O)c1ccccc1 (stereo unspecified)	Sm TGR block 25.1µM
CCCn1nc2cc(C(=O)NCc3ccc4c(c3)OCO4)ccc2c1OCC	none

From PubChem
